# Laboratory results reported in PubChem BioAssay (EPA / NIEHS).
# Values joined by “and” are separate entries in the source; they are usually repeats but may differ in a detail not shown here. Equal entries are not always repeated. More than one record can exist for a structure, and the calls need not agree. Active and inactive are the calls of the source. How the source made its calls: active means hit-call score of the fitted dose curve at least 0.9, where 1 is the maximum; inactive means score below 0.9.
# Assay: CCTE_Shafer_MEA_dev_spike_duration_mean: CCTE's Neural Network Formation Assay for Mean Spike Duration, Shafer Lab (AID 2284051);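 on AC50: potency for a decrease in mean network spike duration versus DMSO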
# Description: CCTE_Shafer_MEA_dev assay is conducted using Axion Biosystems 48 well microelectrode array (MEA) plates and Maestro recording system. Each well of the MEA plate contains a grid of 16 microelectrodes embedded in the culture surface. Electrically active cells, such as neurons, can be cultured over the electrodes, and electrical activity in these cells can be recorded extracellularly. The spontaneous firing of neurons is captured from each electrode on a microsecond timescale providing both temporally and spatially precise data. […] The CCTE_Shafer_MEA_dev assay uses primary cultures of rat cortical neurons. Recordings are made on days post-plating 5, 7, 9 and 12. As these cultures mature over time, neural networks develop functional activity and form cohesive networks in which electrical activity can be highly coordinated. CCTE_Shafer_MEA_dev_spike_duration_mean is 1 of 19 assay components of the CCTE_Shafer_MEA_dev assay. It measures the average duration of network spikes (temporally-clustered groups of action potential firing across multiple electrodes) during a recording in a microelectrode array (MEA) using Axion Biosystems Maestro 768 channel amplifier with the AxIS adaptive spike detector. To collapse across multiple recordings made on days post-plating 5, 7, 9 and 12, the trapezoidal area-under-the-curve of the component is calculated.Data from the assay component CCTE_Shafer_MEA_dev_spike_duration_mean was analyzed into 1 assay endpoint. This assay endpoint, CCTE_Shafer_MEA_dev_spike_duration_mean, was analyzed in the negative analysis fitting direction relative to DMSO as the negative control and baseline of activity. Using a type of functional reporter, gain or loss-of-signal activity can be used to understand electrical activity.
# On the day prior to culture, each well was coated thoroughly with 150 uL of 0.05% polyethyleneimine (PEI, Sigma Cat P3143) in 50 mM HEPES (Sigma Cat H7523) at a pH of 8. The plate was incubated at 37C for one hour. PEI was rinsed out with 500 uL of sterile water three times. Plates were stored at 4C until the day of culture. This culture was plated at a seeding density of 1.5 x 10^5 cells/well on a 48-well MEA plate, prepared as described above. Cells were administered via a 25 uL media/laminin ([…]; Sigma Cat L2020-1MG) drop directly onto the microelectrode array, as adding the cells with the laminin results in better attachment than pre-coating with laminin. After 2 hours, an additional 475 uL of cortical media was added and the cells returned to the incubator. Exposure starts at day 0 of plating and is continued over twelve days of network development until the experiment is terminated. Cells are fed with fresh medium on DIV 5 and 9, following the recordings on those days. The entire volume of media in the well is exchanged and any vehicle or compound treatment is renewed. Complete details are found in OP-NHEERL/ISTD/SBB/TJS/2015-03-r0 (available on request, email shafer.tim@epa.gov). Measurement of the electrical activity is non-invasive, and recordings can be made from the same plate over multiple different days of the culture. In cortical neurons, this allows for the measurement of extracellular action potentials over the period during which networks form in the MEA plate.
Compound,outcome,AC50
CCOP(=O)(NC(C)C)Oc1ccc(SC)c(C)c1 (stereo not drawn),inactive,21 µM (active)
O=[N+]([O-])c1cc(C(F)(F)F)c(Cl)c([N+](=O)[O-])c1Nc1ncc(C(F)(F)F)cc1Cl,–,0.734 µM (active)
CC(=NC#N)N(C)Cc1ccc(Cl)nc1,inactive,–
C[Si](Cn1cncn1)(c1ccc(F)cc1)c1ccc(F)cc1,–,5.85 µM (active)
CCOP(=O)(SC(C)CC)N1CCSC1=O (stereo not drawn),inactive,–
CCOP(=S)(OCC)Oc1ccc([N+](=O)[O-])cc1,inactive,–
CN1COCN(Cc2cnc(Cl)s2)C1=N[N+](=O)[O-],inactive,–
CCOP(=S)(OCC)OC(Cl)C(Cl)(Cl)Cl (stereo not drawn),–,50 µM (active) and 23.4 µM (active)
CN(C)[C@@H]1C(=O)C(C(N)=O)=C(O)[C@@]2(O)C(=O)C3=C(O)c4c(O)cccc4[C@@](C)(O)[C@H]3[C@H](O)[C@@H]12,–,66.2 µM (active)
CCOP(=O)(OCC)Oc1cc(C)nc(C(C)C)n1,inactive,–
CON=C(C(=O)OC)c1ccccc1CON=C(C)c1cccc(C(F)(F)F)c1,–,603 nM (active) and 625 nM (active)
C#CCC1=C(C)C(OC(=O)C2C(C=C(C)C)C2(C)C)CC1=O (stereo not drawn),inactive,–
CCCCSP(=O)(SCCCC)SCCCC,–,50 µM (active) and 16.1 µM (active)
CCCSP(=O)(OCC)SCCC,–,36.2 µM (active) and 27.2 µM (active)
S=C1NCCN1,–,5.64 µM (active)
CSC1=N[C@@](C)(c2ccccc2)C(=O)N1Nc1ccccc1,inactive,–

Compound,outcome,AC50
COP(=O)(OC)C(O)C(Cl)(Cl)Cl (stereo not drawn),–,50 µM (active) and 15 µM (active)
CCCSP(=O)(OCC)Oc1ccc(Br)cc1Cl (stereo not drawn),inactive,–
CCOP(=S)(OCC)Oc1cc(C)nc(C(C)C)n1,inactive,–
C=C(C)[C@H]1Cc2c(ccc3c2O[C@@H]2COc4cc(OC)c(OC)cc4[C@@H]2C3=O)O1,–,35.4 nM (active) and 21.1 nM (active)
COP(=O)(NC(C)=O)SC (stereo not drawn),inactive,–
CC1=NNC(=O)N(/N=C/c2cccnc2)C1,inactive,–
C[N+]1(C)CCCCC1,inactive,–
CCOP(=S)(Oc1cnc(C(C)(C)C)nc1)OC(C)C (stereo not drawn),–,74.9 µM (active) and 9.65 µM (active)
COP(=O)(OC)OC(Br)C(Cl)(Cl)Br (stereo not drawn),–,8.37 µM (active) and 12.8 µM (active)
CC(C)[C@H](C(=O)O[C@H](C#N)c1cccc(Oc2ccccc2)c1)c1ccc(Cl)cc1,–,4.47 µM (active)
CC[C@H](C)[C@H]1O[C@]2(C=C[C@@H]1C)C[C@@H]1C[C@@H](C/C=C(\C)[C@@H](O[C@H]3C[C@H](OC)[C@@H](O[C@H]4C[C@H](OC)[C@@H](NC)[C@H](C)O4)[C@H](C)O3)[C@@H](C)/C=C/C=C3\CO[C@@H]4[C@H](O)C(C)=C[C@@H](C(=O)O1)[C@]34O)O2,–,13 nM (active) and 2.69 nM (active)
CC(Oc1cccc(Cl)c1)C(=O)O (stereo not drawn),inactive,–
CC(C)=CC1C(C(=O)OCN2C(=O)C3=C(CCCC3)C2=O)C1(C)C (stereo not drawn),inactive,–
CCOP(=S)(OCC)SCCSCC,inactive,–
CC(C)N(C(=O)SCC(Cl)=C(Cl)Cl)C(C)C,–,27.3 µM (active)
CCOC(=O)CC(SP(=O)(OC)OC)C(=O)OCC (stereo not drawn),inactive,–
